# Assay results: PubChem BioAssay AID540257 (Southern Research Specialized Biocontainment Screening …, 2011)
# About 15 (0.8%) of roughly 1,800 compounds were called active. These entries were drawn from the full list. Measured potencies and affinities stand elsewhere. A number with no mark means an inactive call. How the calls were made is not given here.
# Test: antiviral activity against H1N1 influenza, dose response, cell-based, strain KY136 (AID 540257)
# Conditions: H1N1 KY136 influenza antiviral cell assay, % inhibition; series mostly up to 40 µM; inhibition: at the top concentration
row,Structure (SMILES),inhibition [%]
1,O=C(Nc1cc(Cl)ccc1N1CCOCC1)c1cnccn1,2.51
2,COc1ccc(Nc2ncccc2C(=O)Nc2ccccc2)cc1,-5.03
3,COc1ccc(OC)c(-n2c(SCC(N)=O)nnc2-c2c[nH]c3ccccc23)c1,4.59
4,Cc1ccnc2nc(C(=O)Nc3nc(-c4ccccn4)cs3)nn12,3.18
5,O=C(CSc1nnc(CCCOc2ccc(Cl)cc2Cl)o1)Nc1ccc(C(=O)O)cc1,-0.09
6,COc1ccc(NC(=O)CNS(=O)(=O)c2ccc(Cl)cc2)cc1OC,1.52
7,CC1=[N+](C)c2c(ccc3cccnc23)C1(C)C,-1.21
8,CN(C)c1ccc(C=c2c3cc([N+](=O)[O-])ccc3n3c2cc(-c2ccccc2)[n+]3C)cc1,-5.42
9,CC(c1cccs1)N(Cc1ccco1)C(=O)Nc1ccc(Cl)c(Cl)c1 (stereo unspecified),-7.16
10,Cc1c(NC(=S)N/N=C\c2ccccc2O)c(=O)n(-c2ccccc2)n1C,-1.97
11,O=C(CS(=O)(=O)c1cn(Cc2ccc(Cl)cc2)c2ccccc12)N1CCCCC1,1.62
12,COC1=C(Nc2ccc(OC)cc2)C(=O)c2ccccc2C1=O,-4.13
13,Cc1ccccc1NC(=O)CSc1nn2c(=O)c(C)nnc2s1,-5.32
14,C(=N\Nc1nc2ccccc2[nH]1)/c1cccc2cccnc12,-3.18
15,C[C@@H]1NC(=O)N[C@@H]1CCCCCC(=O)O,0.46
16,C=CCC1c2cccc(C(=O)O)c2C(=O)N1c1ccc(F)cc1 (stereo unspecified),-0.92
17,Cc1cc(C)cc(NC2=C(N)C(=O)c3ccccc3C2=O)c1,-0.3
18,CCc1ccc(NC(=O)N(CCN2CCOCC2)Cc2ccc3c(c2)CCCN3CC)cc1,1.01
19,CCCc1nc(SCc2cccnc2)c2c(=O)n(C)c(=O)n(C)c2n1,0.3
20,Cc1ccccc1NC(=S)N(CCN(C)C)C(C)c1ccccn1 (stereo unspecified),8.04
21,Cc1ccc(S(=O)(=O)/N=C2\C=C(Nc3cccc(C(=O)O)c3)C(=O)c3ccccc32)cc1,-0.83
22,CCCN(CCC)CCCNC(=O)CCNS(=O)(=O)c1ccc(Br)cc1,-1.67
23,O=C(NCc1cccs1)c1cnc2sccn2c1=O,0.92
24,CN1CCc2c(sc(NC(=O)C3CCCCC3)c2C(N)=O)C1,2.08

row,Structure (SMILES),inhibition [%]
1,COc1cc(N(C)C)ccc1C=c1c2ccccc2n2c1cc(-c1ccccc1)[n+]2C,-5.05
2,O=C(NCc1cccnc1)C1c2ccccc2C(=O)N1C1CCCCCCC1 (stereo unspecified),0.93
3,CN(C)c1ccc(Cc2ccc(N(C)C)cc2)cc1,-1.19
4,Nc1nc(-c2ccccn2)nc(N)c1Cc1c(F)cccc1Cl,-2.88
5,COC(=O)CNC(c1ccccc1)c1cc(C)ccc1NS(=O)(=O)c1ccc(C)cc1 (stereo unspecified),20.3
6,CN(C)CCCNC(=S)NCC(c1ccc(Cl)cc1Cl)c1c[nH]c2ccccc12 (stereo unspecified),-16
7,O=C(Nc1nc2c(s1)CCCC2)c1ccc(Br)s1,-2.12
8,Cc1cccc(N2CCN(C(=O)c3cc4ccccc4oc3=O)CC2)c1C,-3.85
9,COc1cc(N/N=C/c2ccccc2O)ncn1,-1.49
10,CCOc1ccc(-c2nc(C#N)c(N3CCOCC3)o2)cc1,1.35
11,CCc1ccc(S(=O)(=O)/N=C2\C=C(Nc3ccc(O)cc3)C(=O)c3ccccc32)cc1,-1.51
12,O=C(Nc1nc(-c2ccccc2)cs1)c1ccc(S(=O)(=O)N2CCc3ccccc32)cc1,0
13,c1ccc(-c2nc(-c3ccncc3)n[nH]2)nc1,0.76
14,Oc1cccc2ccc(Nc3ccccn3)nc12,-14.1
15,O=C(N/N=C/c1ccccc1O)C1SCCCS1,-12.7
16,CCCCOc1cccc(-c2nnc(NC(=O)CSc3ccc(C)cc3)s2)c1,0.19
17,CC(=O)NC(c1ccccc1)c1cc([N+](=O)[O-])c2cccnc2c1O (stereo unspecified),-0.23
18,Nc1[nH]c(N=NC(=O)c2ccccc2O)c2ccccc12,-1.36
19,COc1cc(-c2n[nH]c(=S)n2-c2cccc(C(F)(F)F)c2)cc(OC)c1OC,-0.46
20,O=C(CCCN1C(=O)/C(=C/c2ccc3c(c2)OCO3)SC1=S)Nc1ccc(C(=O)O)cc1,-1.62
21,CN1CCN(NC(=O)CN2C(=O)/C(=C/c3ccccc3Cl)SC2=S)CC1,0.15
22,CCOC(=O)c1ccc(Nc2c(CC)c(C)nc3ncnn23)cc1,-0.18
23,COc1ccccc1N1CCN(C(=O)CCCn2c(=O)[nH]c3ccsc3c2=O)CC1,-0.55
24,O=C1CCCC2=C1C1(CCCCC1)N=C(Nc1nc3ccccc3s1)N2,-0.46

row,Structure (SMILES),inhibition [%]
1,O=C(O)c1cccc2c1/C(=N/O)c1ccccc1-2,-1.51
2,O=C(COC(=O)c1ccc([N+](=O)[O-])cc1)Nc1cccnc1Cl,2.51
3,C[n+]1c(/C=C/c2ccc(O)cc2)ccc2ccccc21,-0.74
4,COc1cc(C=NO)nc(-c2ccccn2)c1,-15.2
5,O=[N+]([O-])c1cccc(C=Nc2cc3c(cc2Br)OCCO3)c1,0.23
6,CCOc1ccccc1CNC(=O)c1ccc2c(c1)N(CC)CCS2,-6.06
7,Clc1ccc(-c2nnc(N3CCCC3)nn2)cc1,1.97
8,CCCS(=O)(=O)n1nc(-c2ccccc2)cc1N,1.16
9,O=C(Nc1ccc(N2CCOCC2)cc1)Nc1ccc(Cl)c(Cl)c1,-14.1
10,Nc1nc(Nc2ccccc2)nc(NCc2ccco2)c1[N+](=O)[O-],-3.58
11,O=C1CC(c2ccccc2)Cc2nc(NCc3ccco3)ncc21 (stereo unspecified),13.9
12,C=CC[n+]1c(/C=C2\C=Cc3cc(C)ccc3N2CC)ccc2ccccc21,-1.51
13,O=C1C(=C(c2ccccc2)c2ccccc2)Nc2ccccc21,4.26
14,O=C(CN1CCN(S(=O)(=O)c2ccccc2)CC1)Nc1ccc(N2CCOCC2)cc1,0.12
15,O=S(=O)(c1cccs1)N1CCN(CC(O)COc2cc(Cl)ccc2Cl)CC1 (stereo unspecified),-12.7
16,O=C(CCc1ccccc1)Nc1cc2c(cc1Cl)OCCO2,3.94
17,O=C(Nc1ccccc1C(=O)NCc1cccnc1)c1ccc(Cl)cc1Cl,-1.04
18,O=C(COC(=O)[C@H](Cc1c[nH]c2ccccc12)NC(=O)c1cccs1)NCc1ccccc1,4.26
19,c1ccc(Cn2nnc3c(N4CCCCCC4)ncnc32)cc1,0
20,CCOC(=O)N1CCN(c2cc(=O)n(-c3ccc(C)cc3)c(=O)[nH]2)CC1,0.45
21,O=C1C(Nc2ccc(O)cc2)=C/C(=N/S(=O)(=O)c2cccs2)c2ccccc21,-5.8
22,O=C(NC(=S)NNC(=O)c1cnccn1)c1ccc(Cl)cc1,-2.73
23,O=C1CSC(=S)N1N=Cc1ccccc1O,-1.49
